Data reported in PubChem BioAssay (NCI).
Compounds without any hit were thinned out: in the full panel of roughly 83,000, 20% have a hit.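 Method: cells in 96-well plates; compound added at one concentration; 48 h incubation; percent growth measured; values under 10 scored active.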 Active and inactive are the calls of the source.

How the values were obtained:
Test in all cases: NCI-60 one-dose screen, 48 h (100 = growth as untreated, 0 = no growth, -100 = all killed)
NCI-H23 lung = conditions: 10 µM unless noted
NCI-H226 lung = conditions: 10 µM unless noted
NCI-H322M lung = conditions: 10 µM unless noted
HOP-62 NSCLC = conditions: 10 µM unless noted
NCI-H460 lung = conditions: 10 µM unless noted
HOP-92 NSCLC = conditions: 10 µM unless noted
NCI-H522 lung = conditions: 10 µM unless noted
A549/ATCC NSCLC = conditions: 10 µM unless noted
786-0 renal = conditions: 10 µM unless noted
COLO 205 colon = conditions: 10 µM unless noted
DU-145 prostate = conditions: 10 µM unless noted
K-562 leukemia = conditions: 10 µM unless noted
MALME-3M melanoma = conditions: 10 µM unless noted
RXF 393 renal = conditions: 10 µM unless noted
SF-268 CNS = conditions: 10 µM unless noted
SF-295 CNS = conditions: 10 µM unless noted
SF-539 CNS = conditions: 10 µM unless noted
UACC-257 melanoma = conditions: 10 µM
M14 melanoma = conditions: 10 µM unless noted
MDA-MB-231 breast = conditions: 10 µM unless noted

Measured: growth

CNC(C)=O
inactive: NCI-H23 lung 95.3% | NCI-H226 lung 95.1% | NCI-H322M lung 92% | HOP-62 NSCLC 94.4% | NCI-H460 lung 106% | HOP-92 NSCLC 103% | NCI-H522 lung 89% | A549/ATCC NSCLC 92.1% | 786-0 renal 106% | COLO 205 colon 98.8% | DU-145 prostate 99.5% | K-562 leukemia 90.3% | MALME-3M melanoma 86.1% | RXF 393 renal 105% | SF-268 CNS 98.4% | SF-295 CNS 93.7% | SF-539 CNS 89.8% | UACC-257 melanoma 102% | M14 melanoma 108%

COC(=O)[C@H]1[C@H](OC)[C@@H](OC(=O)/C=C/c2ccncc2)CC2CN3CCc4c([nH]c5cc(OC)ccc45)[C@@H]3C[C@@H]21 (some centres not stated)
active: HOP-92 NSCLC 1.2%
inactive: NCI-H23 lung 97% | NCI-H226 lung 73.7% | NCI-H322M lung 78.4% | HOP-62 NSCLC 78.5% | NCI-H460 lung 92.5% | NCI-H522 lung 72% | A549/ATCC NSCLC 82.9% | 786-0 renal 83.5% | COLO 205 colon 79.2% | DU-145 prostate 80% | K-562 leukemia 57.3% | MDA-MB-231 breast 62.2% | RXF 393 renal 72.7% | SF-268 CNS 80.3% | SF-295 CNS 90.4% | SF-539 CNS 91% | UACC-257 melanoma 62.3% | M14 melanoma 78.4%

CCCCC(N)(C(=O)O)C1CCCC1 (configuration not stated)
inactive: NCI-H23 lung 106% | NCI-H226 lung 101% | NCI-H322M lung 101% | HOP-62 NSCLC 112% | NCI-H460 lung 107% | HOP-92 NSCLC 102% | NCI-H522 lung 102% | A549/ATCC NSCLC 94.4% | 786-0 renal 96% | COLO 205 colon 123% | DU-145 prostate 122% | MALME-3M melanoma 127% | MDA-MB-231 breast 105% | RXF 393 renal 106% | SF-268 CNS 107% | SF-295 CNS 98.8% | SF-539 CNS 96.7% | UACC-257 melanoma 87.2% | M14 melanoma 107%

COC(=O)C(CC(=O)c1ccc(-c2ccccc2)cc1)c1ccccc1 (configuration not stated)
inactive: NCI-H23 lung 76.6% | NCI-H226 lung 63.3% | NCI-H322M lung 96.8% | HOP-62 NSCLC 75.1% | NCI-H460 lung 90% | HOP-92 NSCLC 68.3% | A549/ATCC NSCLC 76.6% | 786-0 renal 28.7% | COLO 205 colon 36.7% | DU-145 prostate 72.7% | K-562 leukemia 20.6% | MDA-MB-231 breast 66.3% | RXF 393 renal 56.5% | SF-268 CNS 88.7% | SF-295 CNS 58.6% | SF-539 CNS 34.7% | UACC-257 melanoma 66.7% | M14 melanoma 42.6%
active: NCI-H522 lung -0.151%

O=C(O)c1cccc([N+](=O)[O-])c1/C=C/c1ccccc1
inactive: NCI-H23 lung 102% | NCI-H226 lung 96.9% | NCI-H322M lung 90.5% | HOP-62 NSCLC 92.6% | NCI-H460 lung 103% | HOP-92 NSCLC 112% | NCI-H522 lung 116% | A549/ATCC NSCLC 104% | 786-0 renal 98.1% | COLO 205 colon 98.9% | DU-145 prostate 105% | MALME-3M melanoma 90.4% | MDA-MB-231 breast 109% | RXF 393 renal 103% | SF-268 CNS 97.7% | SF-295 CNS 95.4% | SF-539 CNS 107% | UACC-257 melanoma 117% | M14 melanoma 101%

Nc1nc(-c2ccccc2)cs1
inactive: NCI-H23 lung 111% | NCI-H226 lung 93.3% | NCI-H322M lung 109% | HOP-62 NSCLC 97% | NCI-H460 lung 109% | HOP-92 NSCLC 101% | NCI-H522 lung 102% | A549/ATCC NSCLC 95.6% | 786-0 renal 105% | COLO 205 colon 108% | DU-145 prostate 104% | K-562 leukemia 114% | MDA-MB-231 breast 104% | RXF 393 renal 120% | SF-268 CNS 96.4% | SF-295 CNS 104% | SF-539 CNS 99.1% | UACC-257 melanoma 98.5% | M14 melanoma 97.2%

COc1ccc(/C=C/C(=O)c2cccc(B(O)O)c2)cc1O
active: DU-145 prostate -10% | K-562 leukemia 8.39% | SF-539 CNS 0.0331%
inactive: NCI-H23 lung 61.9% | NCI-H226 lung 91.5% | NCI-H322M lung 64% | HOP-62 NSCLC 40.5% | NCI-H460 lung 13.8% | HOP-92 NSCLC 41.4% | NCI-H522 lung 43.9% | A549/ATCC NSCLC 41.7% | 786-0 renal 59.1% | COLO 205 colon 98.3% | MDA-MB-231 breast 48.2% | RXF 393 renal 41.5% | SF-268 CNS 47.8% | SF-295 CNS 87.4% | UACC-257 melanoma 75% | M14 melanoma 70.6%

CC(=O)Nc1ccc(S(=O)(=O)N2C(=O)CCC2C(=O)Nc2ccccc2)cc1 (configuration not stated)
active: HOP-92 NSCLC -5.79% | SF-295 CNS 1.91% | SF-539 CNS -22%
inactive: NCI-H23 lung 38.5% | NCI-H226 lung 46.9% | NCI-H322M lung 38% | HOP-62 NSCLC 30.3% | NCI-H460 lung 15.1% | NCI-H522 lung 27.5% | A549/ATCC NSCLC 21.3% | 786-0 renal 26.2% | COLO 205 colon 12.1% | DU-145 prostate 50.2% | K-562 leukemia 11.8% | MDA-MB-231 breast 25.6% | RXF 393 renal 57.7% | SF-268 CNS 61.9% | UACC-257 melanoma 33.7% | M14 melanoma 10.3%
